# High-throughput results: PubChem, SRMLSC
# A340 absorber: compound light absorbance at 340 nm, profiling panel, artefact control, biochemical, MLSMR library, data from PS, PMK, MK assays. compound absorbance at 340 nm, fold over control. fold change at 10 µM. 65,000 tested, under 10 active. AID 708, 2007;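 active = at 10 µM dose, initial 340 nm absorbance at least 2 fold that of control wells; inactive = change under 2 fold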;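 also: initial absorbance extrapolated from kinetic A340 decline of NADH oxidation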
# NADH enzymes: inhibitors of PK/LDH coupling enzymes, profiling panel, artefact control, biochemical, MLSMR library; coupled PK/LDH NADH assays, four targets; IC50, µM (titrated, usually from 10 µM); actives 0.02% (n = 65,000);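 active = single-dose screening hits from any of four coupled enzyme assays that gave an IC50 when retested across doses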;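 also: the DPM-DC format reads NADH fluorescence rather than 340 nm absorbance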
# Spn DPM-DC inh: S. pneumoniae DPM-DC inhibitors, primary screen, biochemical, PK/LDH-coupled NADH fluorescence; diphosphomevalonate decarboxylase (Streptococcus pneumoniae D39); purified DPM-DC; calls only at 10 µM; actives 0.49% (n = 65,000); AID 556, 2006;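 active = the 320 compounds with the highest percent inhibition in the single-dose primary screen, excluding strongly autofluorescent ones, cut at about 32% in these data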;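 also: kinetic rate of NADH fluorescence loss reporting ADP formed by the decarboxylase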
# MK inhibit: S. pneumoniae MK inhibitors, primary screen, biochemical, PK/LDH-coupled NADH absorbance | actives 0.48% (n = 65,000) | inhibition, % at 10 µM | AID 555, 2006 | mevalonate kinase [Streptococcus pneumoniae D39] | purified MK, PK/LDH-coupled NADH absorbance 340 nm;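 active = ranked among the strongest by inhibition in the single 10 µM screen, a fixed top-ranked set picked for dose follow-up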
# Spn PMK inh: S. pneumoniae PMK inhibitors, primary screen, biochemical, mevalonate pathway, pilot trial included | purified PMK, PK/LDH-coupled NADH absorbance 340 nm | AID 539, 2006 | inhibition, % at 10 µM | actives 0.49% (n = 65,000);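 active = top-ranked compounds by inhibition in the single 10 µM screen, taking a fixed number of the strongest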
# Autofluor 339: intrinsic fluorescence of library compounds, ex339/em460 – biochemical, MLSMR library, data from DPM-DC assay, artefact control, profiling panel. compound autofluorescence, ex339/em460 nm, NADH buffer; hits give high values; 1 = no-compound wells, NADH background. fluorescence fold increase at 10 µM. actives 5.5% (n = 65,000). AID 709, 2007;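 active = at 10 µM, mean starting fluorescence two-fold or more over control wells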;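 also: signal is the first read of a kinetic run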
# A number is an active result; 0 = inactive; - = no result given; + = active, no number; [ ] = dose if it differs, or a comment. This is a sample that favours compounds with a hit; in the whole collection about 6.3% have one here.
SMILES,A340 absorber,NADH enzymes,Spn DPM-DC inh,MK inhibit,Spn PMK inh,Autofluor 339
CC(C)OC(=O)c1c(N)n(CC2CCCO2)c2nc3ccccc3nc12 (stereo unspecified),0,0,-,0,0,3
CN1C[C@H](CNC(=O)OCc2ccccc2)C[C@@H]2c3cccc4c3c(cn4C)C[C@H]21,0,0,0,0,0,0
Cc1cccn2c(=O)c3cc(C(=O)N4CCC5(CC4)OCCO5)n(C)c3nc12,0,0,-,0,0,5.05
O=c1c2ccccc2nc(N2CCCC2)n1-c1ccc(Cl)cc1,0,0,0,0,0,3.33
Cc1cccnc1-n1c(CN2C(=O)c3ccccc3C2=O)nc2ccccc2c1=O,0,0,0,0,0,0
COc1ccc(-c2cc(C(F)(F)F)n3nc(C(=O)N4CCC5(CC4)OCCO5)cc3n2)cc1OC,0,0,+,0,0,0
CC(=O)OC1(Cc2ccccc2)CN2CCC1c1ccccc12 (stereo unspecified),0,0,0,0,0,0
CC(C)Cc1[nH]c(=O)c(C#N)c2c1CCC2,0,0,-,0,0,2.31
Cc1nc2c(-c3ccccc3)c(C)nn2c(C)c1CCC(=O)N1CCC2(CC1)OCCO2,0,0,0,0,0,0
COc1ccc(C(=O)N2CCCC2=O)cc1,0,0,0,0,0,0
CCCNC(=O)c1c(N)n(Cc2ccc3c(c2)OCO3)c2nc3ccccc3nc12,0,0,-,0,0,2.1
O=P1(Nc2ccc(F)cc2)COc2ccccc2OC1,0,0,0,0,0,0
CC1(C)CC(n2[nH]c(=O)c3c2NC(=O)CSC3c2ccccc2)CCO1 (stereo unspecified),0,0,0,0,0,0
Nc1c(C(=O)OCC2CCCO2)c2nc3ccccc3nc2n1Cc1cccs1 (stereo unspecified),0,0,-,0,0,2.1
COC(=NC1CCCC1)C(O)c1c[nH]c2ccccc12 (stereo unspecified),0,0,0,0,0,0
COCC(C)OC(=O)c1c(N)n(Cc2ccco2)c2nc3ccccc3nc12 (stereo unspecified),0,0,-,0,0,2.32
C=C1N2CCC(CC2)C1(O)c1ccccc1C (stereo unspecified),0,0,0,0,0,0
CN(C)[C@@H]1C(=O)C(C(N)=O)=C(O)[C@@]2(O)C(=O)C3=C(O)c4c(O)cccc4[C@@](C)(O)[C@H]3[C@H](O)[C@@H]12,0,125µM[fluoresces],+[fluoresces],0,0,0
Cc1cc2c(C(F)(F)F)cc(=O)oc2c2c1NCCC2,0,0,0,0,26,0
CCCCNC(=O)c1c(N)n(CCCOC)c2nc3ccccc3nc12,0,0,-,0,0,2.4
O=P(O)(O)C#Cc1ccccc1,0,0,0,0,0,0
CC(C)CCOC(=O)c1c(N)n(CC2CCCO2)c2nc3ccccc3nc12 (stereo unspecified),0,0,-,0,0,3.9
COc1ccc(CN2CCN(C(=O)Cc3ccccc3)CC2)c(OC)c1,0,0,0,52.0,0,0
CCN(CC)CCCN=C(C)c1c(O)n(-c2ccc(C)cc2)c(=O)[nH]c1=O,0,0,0,0,0,0
O=C(C1CCC(=O)N1C1CCCCC1)N1CCC2(CC1)OCCO2 (stereo unspecified),0,0,0,0,0,0
SMILES,A340 absorber,NADH enzymes,Spn DPM-DC inh,MK inhibit,Spn PMK inh,Autofluor 339
CCOc1ccc(-c2cc(C(=O)N3CCC4(CC3)OCCO4)c3ccccc3n2)cc1,0,0,-,0,0,5.25
COC(=O)c1c(N)n(Cc2ccc(OC)cc2)c2nc3ccccc3nc12,0,0,-,0,0,3.7
CCCNc1oc(-c2cccc3ccccc23)nc1C#N,0,0,-,0,0,3.8
Cc1ccc2cc3cc(C(=O)N4CCC5(CC4)OCCO5)oc3nc2c1,0,0,0,0,0,3.5
OCCN(CC#CC(O)(c1ccccc1)C1CCCC1)CCO (stereo unspecified),0,0,0,0,0,0
O[C@@H]1CCCC[C@H]1N1CCC(c2ccccc2)CC1,0,0,0,0,0,0
CCC(=NCc1cccnc1)c1c(O)n(Cc2ccccc2)c(=O)[nH]c1=O,0,0,0,0,0,0
O=C(CSc1ccccc1)N1CCC2(CC1)OCCO2,0,0,0,0,0,0
